{"source": "ChEMBL document CHEMBL1961873", "about": "“Compounds: GSK PKIS; Assays: Nanosyn kinase panel” (2012)", "key": {"[1]": {"target": "T1, Inhibitor of nuclear factor kappa-B kinase subunit epsilon (Homo sapiens) (UniProt Q14164)", "T1 sequence (whole entry)": "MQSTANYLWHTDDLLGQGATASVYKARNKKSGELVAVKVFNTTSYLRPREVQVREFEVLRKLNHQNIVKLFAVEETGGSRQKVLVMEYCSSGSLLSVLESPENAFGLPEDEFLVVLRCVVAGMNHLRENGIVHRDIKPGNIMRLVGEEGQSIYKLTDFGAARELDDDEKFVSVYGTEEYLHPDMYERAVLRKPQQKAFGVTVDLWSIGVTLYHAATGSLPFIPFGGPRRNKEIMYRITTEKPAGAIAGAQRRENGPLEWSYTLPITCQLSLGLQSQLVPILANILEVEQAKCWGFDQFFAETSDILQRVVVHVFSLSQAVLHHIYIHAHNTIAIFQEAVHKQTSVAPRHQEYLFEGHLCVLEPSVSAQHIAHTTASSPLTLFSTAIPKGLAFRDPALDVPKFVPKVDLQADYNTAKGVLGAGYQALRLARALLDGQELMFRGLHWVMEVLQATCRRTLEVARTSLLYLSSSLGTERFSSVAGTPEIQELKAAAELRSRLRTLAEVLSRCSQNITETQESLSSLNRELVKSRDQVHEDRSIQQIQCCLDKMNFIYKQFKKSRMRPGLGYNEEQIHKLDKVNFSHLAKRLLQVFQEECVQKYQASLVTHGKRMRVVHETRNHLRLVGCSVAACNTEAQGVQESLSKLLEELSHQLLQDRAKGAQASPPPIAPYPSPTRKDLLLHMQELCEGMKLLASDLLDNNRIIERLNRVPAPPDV", "conditions": "at 1 µM"}, "[2]": {"target": "T2, Serine/threonine-protein kinase Nek1 (Homo sapiens) (UniProt Q96PY6)", "T2 sequence (whole entry)": "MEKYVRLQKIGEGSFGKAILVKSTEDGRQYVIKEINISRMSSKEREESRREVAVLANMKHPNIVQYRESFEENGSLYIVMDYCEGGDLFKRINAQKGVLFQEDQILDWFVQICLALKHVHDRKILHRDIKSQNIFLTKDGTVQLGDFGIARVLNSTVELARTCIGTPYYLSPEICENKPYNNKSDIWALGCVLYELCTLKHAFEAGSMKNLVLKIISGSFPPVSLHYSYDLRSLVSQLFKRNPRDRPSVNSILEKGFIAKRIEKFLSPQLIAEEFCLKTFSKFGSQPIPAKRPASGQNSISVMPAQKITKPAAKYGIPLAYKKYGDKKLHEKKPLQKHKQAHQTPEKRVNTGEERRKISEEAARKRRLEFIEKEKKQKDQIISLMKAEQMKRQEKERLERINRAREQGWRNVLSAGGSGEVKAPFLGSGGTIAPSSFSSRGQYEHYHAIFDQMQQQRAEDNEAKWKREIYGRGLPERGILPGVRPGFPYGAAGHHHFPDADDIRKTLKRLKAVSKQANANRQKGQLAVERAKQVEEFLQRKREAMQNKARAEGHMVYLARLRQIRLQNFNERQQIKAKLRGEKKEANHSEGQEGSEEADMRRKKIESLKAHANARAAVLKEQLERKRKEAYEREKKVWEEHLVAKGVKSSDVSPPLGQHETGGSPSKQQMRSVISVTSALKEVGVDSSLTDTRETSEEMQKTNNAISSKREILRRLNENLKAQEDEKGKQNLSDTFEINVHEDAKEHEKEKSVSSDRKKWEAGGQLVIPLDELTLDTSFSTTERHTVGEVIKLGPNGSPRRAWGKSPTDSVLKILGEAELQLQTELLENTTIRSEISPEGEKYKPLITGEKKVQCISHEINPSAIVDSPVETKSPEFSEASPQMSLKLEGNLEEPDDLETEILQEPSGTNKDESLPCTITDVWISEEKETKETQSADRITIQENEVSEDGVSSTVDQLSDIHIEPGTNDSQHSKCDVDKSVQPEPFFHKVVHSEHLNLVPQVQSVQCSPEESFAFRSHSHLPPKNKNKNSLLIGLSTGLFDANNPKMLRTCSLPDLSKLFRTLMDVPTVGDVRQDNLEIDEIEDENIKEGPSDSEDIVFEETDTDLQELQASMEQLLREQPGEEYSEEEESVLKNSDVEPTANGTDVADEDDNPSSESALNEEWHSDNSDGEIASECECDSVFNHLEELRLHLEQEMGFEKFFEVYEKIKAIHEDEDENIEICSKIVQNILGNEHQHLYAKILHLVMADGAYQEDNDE", "conditions": "at 0.1 µM"}, "[3]": {"target": "T2, Serine/threonine-protein kinase Nek1 (Homo sapiens)", "conditions": "at 1 µM"}, "[4]": {"target": "T3, Serine/threonine-protein kinase Nek2 (Homo sapiens) (UniProt P51955)", "T3 sequence (whole entry)": "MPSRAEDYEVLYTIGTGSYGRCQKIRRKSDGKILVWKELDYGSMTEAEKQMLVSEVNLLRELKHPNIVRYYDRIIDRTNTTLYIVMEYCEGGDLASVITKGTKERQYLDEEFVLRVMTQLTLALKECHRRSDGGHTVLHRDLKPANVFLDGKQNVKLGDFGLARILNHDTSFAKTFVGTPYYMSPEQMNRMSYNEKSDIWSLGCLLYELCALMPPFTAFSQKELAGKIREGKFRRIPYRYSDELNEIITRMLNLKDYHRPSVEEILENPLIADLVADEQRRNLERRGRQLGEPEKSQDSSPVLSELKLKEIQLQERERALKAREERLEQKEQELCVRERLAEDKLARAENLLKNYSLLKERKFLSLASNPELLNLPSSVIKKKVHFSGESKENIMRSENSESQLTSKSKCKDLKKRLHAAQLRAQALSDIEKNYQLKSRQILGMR", "conditions": "at 0.1 µM"}, "[5]": {"target": "T3, Serine/threonine-protein kinase Nek2 (Homo sapiens)", "conditions": "at 1 µM"}, "[6]": {"target": "Serine/threonine-protein kinase Nek6 (Homo sapiens) (UniProt Q9HC98)", "sequence (Q9HC98 whole entry)": "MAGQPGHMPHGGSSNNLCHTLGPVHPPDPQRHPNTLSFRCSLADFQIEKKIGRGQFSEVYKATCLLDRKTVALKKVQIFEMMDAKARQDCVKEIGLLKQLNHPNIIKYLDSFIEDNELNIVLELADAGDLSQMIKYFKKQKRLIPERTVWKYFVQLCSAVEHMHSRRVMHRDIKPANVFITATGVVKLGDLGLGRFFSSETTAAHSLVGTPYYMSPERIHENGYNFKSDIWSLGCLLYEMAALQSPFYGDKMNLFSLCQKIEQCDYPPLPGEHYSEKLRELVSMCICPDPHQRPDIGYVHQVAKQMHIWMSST", "conditions": "at 0.1 µM"}, "[7]": {"target": "Serine/threonine-protein kinase Nek6 (Homo sapiens) (UniProt Q9HC98)", "conditions": "at 1 µM"}, "[8]": {"target": "Serine/threonine-protein kinase Nek7 (Homo sapiens) (UniProt Q8TDX7)", "sequence (Q8TDX7 whole entry, looked up)": "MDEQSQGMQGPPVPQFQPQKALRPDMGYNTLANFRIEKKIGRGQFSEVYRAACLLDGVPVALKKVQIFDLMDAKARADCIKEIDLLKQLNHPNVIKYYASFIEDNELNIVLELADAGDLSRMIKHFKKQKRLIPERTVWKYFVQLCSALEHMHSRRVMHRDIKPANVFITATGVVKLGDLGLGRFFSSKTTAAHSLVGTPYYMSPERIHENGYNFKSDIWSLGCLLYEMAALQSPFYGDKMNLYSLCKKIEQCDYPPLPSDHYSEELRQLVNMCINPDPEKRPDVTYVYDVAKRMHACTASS", "conditions": "at 0.1 µM"}, "[9]": {"target": "Serine/threonine-protein kinase Nek7 (Homo sapiens) (UniProt Q8TDX7)", "conditions": "at 1 µM"}, "[10]": {"target": "T4, Serine/threonine-protein kinase Nek9 (Homo sapiens) (UniProt Q8TD19)", "T4 sequence (whole entry)": "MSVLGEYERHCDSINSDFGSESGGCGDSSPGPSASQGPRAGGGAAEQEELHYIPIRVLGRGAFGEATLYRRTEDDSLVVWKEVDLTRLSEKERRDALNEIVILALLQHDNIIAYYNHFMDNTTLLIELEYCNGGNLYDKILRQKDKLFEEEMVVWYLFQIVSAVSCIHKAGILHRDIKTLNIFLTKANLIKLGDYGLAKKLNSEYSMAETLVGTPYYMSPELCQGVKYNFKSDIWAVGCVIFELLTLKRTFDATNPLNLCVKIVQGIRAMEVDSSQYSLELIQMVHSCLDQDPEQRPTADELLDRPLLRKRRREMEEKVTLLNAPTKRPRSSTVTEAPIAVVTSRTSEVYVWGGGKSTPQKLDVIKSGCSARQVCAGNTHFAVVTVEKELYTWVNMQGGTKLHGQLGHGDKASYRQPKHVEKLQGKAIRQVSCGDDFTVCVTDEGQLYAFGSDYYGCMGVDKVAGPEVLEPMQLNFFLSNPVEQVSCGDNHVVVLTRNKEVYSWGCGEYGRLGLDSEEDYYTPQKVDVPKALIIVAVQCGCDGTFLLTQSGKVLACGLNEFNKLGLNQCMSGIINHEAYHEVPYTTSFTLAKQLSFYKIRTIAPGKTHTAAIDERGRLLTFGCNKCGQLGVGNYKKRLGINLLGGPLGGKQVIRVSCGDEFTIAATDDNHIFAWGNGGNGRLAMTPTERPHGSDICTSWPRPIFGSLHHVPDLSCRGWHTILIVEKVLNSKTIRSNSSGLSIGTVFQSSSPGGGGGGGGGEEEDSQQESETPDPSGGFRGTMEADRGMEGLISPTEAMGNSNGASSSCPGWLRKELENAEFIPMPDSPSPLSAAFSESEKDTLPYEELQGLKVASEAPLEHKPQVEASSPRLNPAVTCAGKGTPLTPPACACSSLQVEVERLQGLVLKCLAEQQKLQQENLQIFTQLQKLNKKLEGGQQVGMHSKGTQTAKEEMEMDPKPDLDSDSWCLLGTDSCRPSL", "conditions": "at 0.1 µM"}}}
{"smiles": "Cc1ccc(C(=O)NC2CCC2)cc1-c1ccc(C(=O)NCC2CC2)cc1", "values": [{"measurement": "inhibition", "setting": "[1]", "result": 2.96, "unit": "%"}, {"measurement": "inhibition", "setting": "[2]", "result": 0.93, "unit": "%"}, {"measurement": "inhibition", "setting": "[3]", "result": 3.06, "unit": "%"}, {"measurement": "inhibition", "setting": "[4]", "result": 4.6, "unit": "%"}, {"measurement": "inhibition", "setting": "[5]", "result": 3.71, "unit": "%"}, {"measurement": "inhibition", "setting": "[6]", "result": -0.33, "unit": "%"}, {"measurement": "inhibition", "setting": "[7]", "result": 1.33, "unit": "%"}, {"measurement": "inhibition", "setting": "[8]", "result": 3.14, "unit": "%"}, {"measurement": "inhibition", "setting": "[9]", "result": 2.04, "unit": "%"}, {"measurement": "inhibition", "setting": "[10]", "result": 4.75, "unit": "%"}]}
